From PubChem BioAssay (Tox21)
Values without a mark were called inactive. Active and inactive are the calls of the source. The call rests on the fitted dose curve; in most records, active means well fitted activation curve with a large enough effect in the repeat runs; inconclusive means weak or mixed curves; inactive means flat fitted curve, though single readings scatter.

Assay: A CellTox Green Cytotoxicity Assay to monitor cytotoxicity in HEK293 cells - 0 hour (AID 1224869); further: nearly all actives have a fitted effect of over 50% in size
Details: CellTox Green fluorescence; series mostly up to 76.8 µM; cytotoxicity: at the top concentration
Method in brief: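 Nonlytic real-time cytotoxicity: HEK293 + CellTox Green reagent plated, 5 h preincubation, pintool compound addition (23 nL in DMSO), 37 C for 40 h, fluorescence measured at successive time points.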
On the % scale 0 is the no-effect control and ±100 the full control effect.

Question: Which “cytotoxicity” value does the source give for `CCCC[N+](=O)[O-]` here?
Answer: The value was -0.573%.

Question: For `BrCC1CO1` (centres undefined), which “cytotoxicity” value is on record?
Answer: Its value is 0.106%.

Question: With `CCC1(c2ccccc2)CCC(=O)NC1=O` (centres undefined) as the molecule, how does the “cytotoxicity” value read?
Answer: Its value is -1.75% [at 35.3 µM].

Question: Which “cytotoxicity” value does the source give for `ClC(Cl)(Cl)Cl` here?
Answer: The value was 1.79%.

Question: For `CCc1ccc(C2CCNCC2)cc1`, which “cytotoxicity” value is on record?
Answer: The value was 0.104% [at 35.3 µM].

Question: For `CC(C)C(C)(N)C#N` (centres undefined), which “cytotoxicity” value is on record?
Answer: Its value is -3.88%.

Question: Which “cytotoxicity” value does the source give for `CC(C)(C)C(=O)C(Cl)Cl` here?
Answer: The value was -2.22%.

Question: For `CN(C)C(=O)Oc1cc(OC(=O)N(C)C)cc(C(O)CNC(C)(C)C)c1` (centres undefined), which “cytotoxicity” value is on record?
Answer: Its value is -11.1% [at 35.3 µM].

Question: For `CCOC(=O)NC(C)(C)Cc1ccc(Cl)cc1`, which “cytotoxicity” value is on record?
Answer: Its value is 4.87% [at 35.3 µM].

Question: With `C=C(Cl)CSC(=S)N(CC)CC` as the molecule, how does the “cytotoxicity” value read?
Answer: The value was -0.184%.

Question: Which cytotoxicity does the source give for `O=P(O)(O)CN(CP(=O)(O)O)CP(=O)(O)O` here?
Answer: Its cytotoxicity is 9.86% [at 15.8 µM].

Question: Which “cytotoxicity” value does the source give for `CN(C)CCc1c[nH]c2cccc(OP(=O)(O)O)c12` here?
Answer: Its value is -4.51%.

Question: Which “cytotoxicity” value does the source give for `Cn1c(N)nc2c3cccnc3ccc21` here?
Answer: Its value is -5.3%.

Question: With `O=C1C2CC=CCC2C(=O)N1SC(Cl)(Cl)Cl` (centres undefined) as the molecule, how does the outcome read?
Answer: The outcome was “inactive”.

Question: Which “cytotoxicity” value does the source give for `CCNc1nc(NCC)nc(SC)n1` here?
Answer: Its value is -2.55%.

Question: Which “cytotoxicity” value does the source give for `N[C@@H](Cc1ccc(Oc2cc(I)c(O)c(I)c2)c(I)c1)C(=O)O` here?
Answer: The value was -7.74% [at 35.3 µM].

Question: For `Clc1ccc(C(Cl)(Cl)Cl)cn1`, which “cytotoxicity” value is on record?
Answer: The value was 4.51%.

Question: Which “cytotoxicity” value does the source give for `CCNc1nc(Cl)nc(NC(C)(C)C)n1` here?
Answer: Its value is 0.832%.

Question: Which “cytotoxicity” value does the source give for `COc1ccc2c(C(=O)c3ccc(Cl)cc3)c(C)n(CC(=O)O)c2c1` here?
Answer: Its value is -0.0653% [at 35.3 µM].

Question: For `CCCOC(=O)c1cncn1C(C)c1ccccc1` (centres undefined), which “cytotoxicity” value is on record?
Answer: The value was 0.45% [at 35.3 µM].

Question: For `CCOC(=O)C(Cl)Cc1cc(-n2nc(C)n(C(F)F)c2=O)c(F)cc1Cl` (centres undefined), which “cytotoxicity” value is on record?
Answer: Its value is -3.97%.

Question: For `COc1ccc(CN2CCNCC2)c(OC)c1OC`, which “cytotoxicity” value is on record?
Answer: Its value is -4.29% [at 35.3 µM].

Question: Which “cytotoxicity” value does the source give for `CCOP(=S)(OCC)SCCl` here?
Answer: The value was 2.12%.

Question: For `CC(=O)OCC1=C(C(=O)O)N2C(=O)[C@@H](N)[C@H]2SC1`, which cytotoxicity is on record?
Answer: The cytotoxicity was 1.32% [at 15.8 µM].
